# Publication PMC11006913
# Changes are numbered by the printed parent chain.
# Columns and labels:
# Assay in all cases: PBM; 200 nM protein, PBS
# Conditions in all cases: dsDNA, one strand shown
# [1] = target: T1, SIX6 (Homo sapiens, UniProt O95475 114-200, L167I)
# T1 sequence: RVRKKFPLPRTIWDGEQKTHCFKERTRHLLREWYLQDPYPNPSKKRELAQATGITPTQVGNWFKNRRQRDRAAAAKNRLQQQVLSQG
# [2] = target: T2, SIX6 (Homo sapiens, UniProt O95475 114-200, L143V)
# T2 sequence: T1 sequence with L30V, I54L
# [3] = target: T3, SIX6 (Homo sapiens, UniProt O95475 114-200, H141N)
# T3 sequence: T1 sequence with H28N, I54L
# [4] = target: T4, SIX6 (Homo sapiens, UniProt O95475 114-200, T165P)
# T4 sequence: T1 sequence with T52P, I54L
# [5] = target: T5, SIX6 (Homo sapiens, UniProt O95475 114-200, L167M)
# T5 sequence: T1 sequence with I54M
# [6] = target: T6, SIX6 (Homo sapiens, UniProt O95475 114-200, L143M)
# T6 sequence: T1 sequence with L30M, I54L
# [7] = target: T7, SIX6 (Homo sapiens, UniProt O95475 114-200, L143I)
# T7 sequence: T1 sequence with L30I, I54L
# [8] = target: T8, SIX6 (Homo sapiens, UniProt O95475 114-200, T165G)
# T8 sequence: T1 sequence with T52G, I54L
# [9] = target: T9, SIX6 (Homo sapiens, UniProt O95475 114-200, T139Q)
# T9 sequence: T1 sequence with T26Q, I54L
# [10] = target: T10, SIX6 (Homo sapiens, UniProt O95475 114-200, T165A)
# T10 sequence: T1 sequence with T52A, I54L
# [11] = target: T11, SIX6 (Homo sapiens, UniProt O95475 114-200, L167V)
# T11 sequence: T1 sequence with I54V
# [12] = target: T12, SIX6 (Homo sapiens, UniProt O95475 114-200)
# T12 sequence: T1 sequence with I54L
# [13] = target: T13, SIX6 (Homo sapiens, UniProt O95475 114-200, T165I)
# T13 sequence: T1 sequence with T52I, I54L
sequence,measurement,setting,value
AGGCCCCG,binding signal,[1],"8.89 upbm affinity estimate (log intensity, higher = more binding, comparable within an allelic series)"
same,binding signal,[2],"8.82 upbm affinity estimate (log intensity, higher = more binding, comparable within an allelic series)"
same,binding signal,[3],"8.69 upbm affinity estimate (log intensity, higher = more binding, comparable within an allelic series)"
same,binding signal,[4],"8.87 upbm affinity estimate (log intensity, higher = more binding, comparable within an allelic series)"
same,binding signal,[5],"8.92 upbm affinity estimate (log intensity, higher = more binding, comparable within an allelic series)"
same,binding signal,[6],"8.79 upbm affinity estimate (log intensity, higher = more binding, comparable within an allelic series)"
same,binding signal,[7],"8.8 upbm affinity estimate (log intensity, higher = more binding, comparable within an allelic series)"
same,binding signal,[8],"8.83 upbm affinity estimate (log intensity, higher = more binding, comparable within an allelic series)"
same,binding signal,[9],"8.79 upbm affinity estimate (log intensity, higher = more binding, comparable within an allelic series)"
same,binding signal,[10],"8.77 upbm affinity estimate (log intensity, higher = more binding, comparable within an allelic series)"
same,binding signal,[11],"8.67 upbm affinity estimate (log intensity, higher = more binding, comparable within an allelic series)"
same,binding signal,[12],"8.75 upbm affinity estimate (log intensity, higher = more binding, comparable within an allelic series)"
same,binding signal,[13],"8.82 upbm affinity estimate (log intensity, higher = more binding, comparable within an allelic series)"
ACTGATAC,binding signal,[1],"11.3 upbm affinity estimate (log intensity, higher = more binding, comparable within an allelic series)"
same,binding signal,[2],"10.3 upbm affinity estimate (log intensity, higher = more binding, comparable within an allelic series)"
same,binding signal,[3],"11.3 upbm affinity estimate (log intensity, higher = more binding, comparable within an allelic series)"
same,binding signal,[4],"9.79 upbm affinity estimate (log intensity, higher = more binding, comparable within an allelic series)"
same,binding signal,[5],"10.5 upbm affinity estimate (log intensity, higher = more binding, comparable within an allelic series)"
same,binding signal,[6],"10.9 upbm affinity estimate (log intensity, higher = more binding, comparable within an allelic series)"
same,binding signal,[7],"10.4 upbm affinity estimate (log intensity, higher = more binding, comparable within an allelic series)"
same,binding signal,[8],"11.3 upbm affinity estimate (log intensity, higher = more binding, comparable within an allelic series)"
same,binding signal,[9],"11.3 upbm affinity estimate (log intensity, higher = more binding, comparable within an allelic series)"
same,binding signal,[10],"11.2 upbm affinity estimate (log intensity, higher = more binding, comparable within an allelic series)"
same,binding signal,[11],"10.9 upbm affinity estimate (log intensity, higher = more binding, comparable within an allelic series)"
same,binding signal,[12],"11 upbm affinity estimate (log intensity, higher = more binding, comparable within an allelic series)"
same,binding signal,[13],"11 upbm affinity estimate (log intensity, higher = more binding, comparable within an allelic series)"
GGCGCCCA,binding signal,[1],"8.76 upbm affinity estimate (log intensity, higher = more binding, comparable within an allelic series)"
same,binding signal,[2],"8.78 upbm affinity estimate (log intensity, higher = more binding, comparable within an allelic series)"
same,binding signal,[3],"8.67 upbm affinity estimate (log intensity, higher = more binding, comparable within an allelic series)"
same,binding signal,[4],"8.95 upbm affinity estimate (log intensity, higher = more binding, comparable within an allelic series)"
same,binding signal,[5],"8.83 upbm affinity estimate (log intensity, higher = more binding, comparable within an allelic series)"
same,binding signal,[6],"8.75 upbm affinity estimate (log intensity, higher = more binding, comparable within an allelic series)"
same,binding signal,[7],"8.8 upbm affinity estimate (log intensity, higher = more binding, comparable within an allelic series)"
same,binding signal,[8],"8.82 upbm affinity estimate (log intensity, higher = more binding, comparable within an allelic series)"
same,binding signal,[9],"8.81 upbm affinity estimate (log intensity, higher = more binding, comparable within an allelic series)"
same,binding signal,[10],"8.62 upbm affinity estimate (log intensity, higher = more binding, comparable within an allelic series)"
same,binding signal,[11],"8.78 upbm affinity estimate (log intensity, higher = more binding, comparable within an allelic series)"
same,binding signal,[12],"8.71 upbm affinity estimate (log intensity, higher = more binding, comparable within an allelic series)"
same,binding signal,[13],"8.73 upbm affinity estimate (log intensity, higher = more binding, comparable within an allelic series)"
CAGGGCGC,binding signal,[1],"9.09 upbm affinity estimate (log intensity, higher = more binding, comparable within an allelic series)"
same,binding signal,[2],"8.83 upbm affinity estimate (log intensity, higher = more binding, comparable within an allelic series)"
same,binding signal,[3],"9.07 upbm affinity estimate (log intensity, higher = more binding, comparable within an allelic series)"
same,binding signal,[4],"9 upbm affinity estimate (log intensity, higher = more binding, comparable within an allelic series)"
same,binding signal,[5],"8.98 upbm affinity estimate (log intensity, higher = more binding, comparable within an allelic series)"
same,binding signal,[6],"9.04 upbm affinity estimate (log intensity, higher = more binding, comparable within an allelic series)"
same,binding signal,[7],"8.98 upbm affinity estimate (log intensity, higher = more binding, comparable within an allelic series)"
same,binding signal,[8],"9.07 upbm affinity estimate (log intensity, higher = more binding, comparable within an allelic series)"
same,binding signal,[9],"8.97 upbm affinity estimate (log intensity, higher = more binding, comparable within an allelic series)"
same,binding signal,[10],"8.99 upbm affinity estimate (log intensity, higher = more binding, comparable within an allelic series)"
same,binding signal,[11],"9.01 upbm affinity estimate (log intensity, higher = more binding, comparable within an allelic series)"
same,binding signal,[12],"9.01 upbm affinity estimate (log intensity, higher = more binding, comparable within an allelic series)"
same,binding signal,[13],"8.97 upbm affinity estimate (log intensity, higher = more binding, comparable within an allelic series)"
AGCGGTGG,binding signal,[1],"8.97 upbm affinity estimate (log intensity, higher = more binding, comparable within an allelic series)"
same,binding signal,[2],"8.89 upbm affinity estimate (log intensity, higher = more binding, comparable within an allelic series)"
same,binding signal,[3],"8.96 upbm affinity estimate (log intensity, higher = more binding, comparable within an allelic series)"
same,binding signal,[4],"8.97 upbm affinity estimate (log intensity, higher = more binding, comparable within an allelic series)"
same,binding signal,[5],"8.93 upbm affinity estimate (log intensity, higher = more binding, comparable within an allelic series)"
same,binding signal,[6],"9.05 upbm affinity estimate (log intensity, higher = more binding, comparable within an allelic series)"
same,binding signal,[7],"9 upbm affinity estimate (log intensity, higher = more binding, comparable within an allelic series)"
same,binding signal,[8],"8.94 upbm affinity estimate (log intensity, higher = more binding, comparable within an allelic series)"
same,binding signal,[9],"9.04 upbm affinity estimate (log intensity, higher = more binding, comparable within an allelic series)"
same,binding signal,[10],"8.98 upbm affinity estimate (log intensity, higher = more binding, comparable within an allelic series)"
same,binding signal,[11],"8.84 upbm affinity estimate (log intensity, higher = more binding, comparable within an allelic series)"
same,binding signal,[12],"9.06 upbm affinity estimate (log intensity, higher = more binding, comparable within an allelic series)"
same,binding signal,[13],"8.95 upbm affinity estimate (log intensity, higher = more binding, comparable within an allelic series)"
CTGTATCA,binding signal,[1],"11.2 upbm affinity estimate (log intensity, higher = more binding, comparable within an allelic series)"
same,binding signal,[2],"10.3 upbm affinity estimate (log intensity, higher = more binding, comparable within an allelic series)"
same,binding signal,[3],"11.2 upbm affinity estimate (log intensity, higher = more binding, comparable within an allelic series)"
same,binding signal,[4],"9.69 upbm affinity estimate (log intensity, higher = more binding, comparable within an allelic series)"
same,binding signal,[5],"10.6 upbm affinity estimate (log intensity, higher = more binding, comparable within an allelic series)"
same,binding signal,[6],"10.9 upbm affinity estimate (log intensity, higher = more binding, comparable within an allelic series)"
same,binding signal,[7],"10.3 upbm affinity estimate (log intensity, higher = more binding, comparable within an allelic series)"
same,binding signal,[8],"11.1 upbm affinity estimate (log intensity, higher = more binding, comparable within an allelic series)"
same,binding signal,[9],"11.1 upbm affinity estimate (log intensity, higher = more binding, comparable within an allelic series)"
same,binding signal,[10],"11.1 upbm affinity estimate (log intensity, higher = more binding, comparable within an allelic series)"
same,binding signal,[11],"10.9 upbm affinity estimate (log intensity, higher = more binding, comparable within an allelic series)"
same,binding signal,[12],"10.9 upbm affinity estimate (log intensity, higher = more binding, comparable within an allelic series)"
same,binding signal,[13],"10.9 upbm affinity estimate (log intensity, higher = more binding, comparable within an allelic series)"
CAGCGTGC,binding signal,[1],"9.15 upbm affinity estimate (log intensity, higher = more binding, comparable within an allelic series)"
same,binding signal,[2],"9.01 upbm affinity estimate (log intensity, higher = more binding, comparable within an allelic series)"
same,binding signal,[3],"9.08 upbm affinity estimate (log intensity, higher = more binding, comparable within an allelic series)"
same,binding signal,[4],"9.06 upbm affinity estimate (log intensity, higher = more binding, comparable within an allelic series)"
same,binding signal,[5],"9.05 upbm affinity estimate (log intensity, higher = more binding, comparable within an allelic series)"
same,binding signal,[6],"9.23 upbm affinity estimate (log intensity, higher = more binding, comparable within an allelic series)"
same,binding signal,[7],"9.08 upbm affinity estimate (log intensity, higher = more binding, comparable within an allelic series)"
same,binding signal,[8],"9.19 upbm affinity estimate (log intensity, higher = more binding, comparable within an allelic series)"
same,binding signal,[9],"9.15 upbm affinity estimate (log intensity, higher = more binding, comparable within an allelic series)"
same,binding signal,[10],"9.11 upbm affinity estimate (log intensity, higher = more binding, comparable within an allelic series)"
same,binding signal,[11],"9.05 upbm affinity estimate (log intensity, higher = more binding, comparable within an allelic series)"
same,binding signal,[12],"9.14 upbm affinity estimate (log intensity, higher = more binding, comparable within an allelic series)"
same,binding signal,[13],"9.05 upbm affinity estimate (log intensity, higher = more binding, comparable within an allelic series)"
CCGGGGCC,binding signal,[1],"9.14 upbm affinity estimate (log intensity, higher = more binding, comparable within an allelic series)"
same,binding signal,[2],"8.96 upbm affinity estimate (log intensity, higher = more binding, comparable within an allelic series)"
same,binding signal,[3],"9.12 upbm affinity estimate (log intensity, higher = more binding, comparable within an allelic series)"
same,binding signal,[4],"8.97 upbm affinity estimate (log intensity, higher = more binding, comparable within an allelic series)"
same,binding signal,[5],"9.04 upbm affinity estimate (log intensity, higher = more binding, comparable within an allelic series)"
same,binding signal,[6],"9.04 upbm affinity estimate (log intensity, higher = more binding, comparable within an allelic series)"
same,binding signal,[7],"9.01 upbm affinity estimate (log intensity, higher = more binding, comparable within an allelic series)"
same,binding signal,[8],"9.1 upbm affinity estimate (log intensity, higher = more binding, comparable within an allelic series)"
same,binding signal,[9],"9.26 upbm affinity estimate (log intensity, higher = more binding, comparable within an allelic series)"
same,binding signal,[10],"9.1 upbm affinity estimate (log intensity, higher = more binding, comparable within an allelic series)"
same,binding signal,[11],"9.05 upbm affinity estimate (log intensity, higher = more binding, comparable within an allelic series)"
same,binding signal,[12],"9.09 upbm affinity estimate (log intensity, higher = more binding, comparable within an allelic series)"
same,binding signal,[13],"9.09 upbm affinity estimate (log intensity, higher = more binding, comparable within an allelic series)"
GGCCTCCA,binding signal,[1],"8.94 upbm affinity estimate (log intensity, higher = more binding, comparable within an allelic series)"
same,binding signal,[2],"8.93 upbm affinity estimate (log intensity, higher = more binding, comparable within an allelic series)"
same,binding signal,[3],"8.87 upbm affinity estimate (log intensity, higher = more binding, comparable within an allelic series)"
same,binding signal,[4],"9.13 upbm affinity estimate (log intensity, higher = more binding, comparable within an allelic series)"
same,binding signal,[5],"8.94 upbm affinity estimate (log intensity, higher = more binding, comparable within an allelic series)"
same,binding signal,[6],"8.87 upbm affinity estimate (log intensity, higher = more binding, comparable within an allelic series)"
same,binding signal,[7],"8.9 upbm affinity estimate (log intensity, higher = more binding, comparable within an allelic series)"
same,binding signal,[8],"9 upbm affinity estimate (log intensity, higher = more binding, comparable within an allelic series)"
same,binding signal,[9],"8.8 upbm affinity estimate (log intensity, higher = more binding, comparable within an allelic series)"
same,binding signal,[10],"8.84 upbm affinity estimate (log intensity, higher = more binding, comparable within an allelic series)"
same,binding signal,[11],"9.03 upbm affinity estimate (log intensity, higher = more binding, comparable within an allelic series)"
same,binding signal,[12],"8.82 upbm affinity estimate (log intensity, higher = more binding, comparable within an allelic series)"
same,binding signal,[13],"8.87 upbm affinity estimate (log intensity, higher = more binding, comparable within an allelic series)"
